Pf growth 48h – Primary qHTS for delayed death inhibitors of the malarial parasite plastid, 48 hour incubation; P. falciparum luciferase growth in erythrocytes, 48 h; Potency, µM (series often up to 28.7 µM), hits mostly inhibitors; 310,000 compounds, 5.9% hits
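First compound was added to culture medium, then infected red cells at 0.1% parasitemia and 2% hematocrit (final). After incubation at 37 C under 5% CO2, luciferase detection reagent was dispensed and light output recorded.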
Pf growth 96h – Primary qHTS for delayed death inhibitors of the malarial parasite plastid, 96 hour incubation | 320,000 compounds, 6.9% hits | P. falciparum luciferase reporter growth, 96 h | AID 504834, 2011 | Potency, µM (doses to about 28.7 µM), most hits filed as inhibitors
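Erythrocytes infected with luciferase-expressing P. falciparum were dispensed at 2% hematocrit and 0.05% parasitemia (final), then incubated with compounds 96 hours at 37 C in 5% CO2. Luminescence after detection reagent addition reported growth.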
LASV entry inh – qHTS for Inhibitors of binding or entry into cells for Lassa Virus; Lassa virus pseudotype entry inhibition, cell reporter; Potency, µM (doses to about 37.9 µM), usual class: inhibitors; 300,000 compounds, 1.2% hits; AID 540256, 2011; calls by dose curve; tested in HEK293 cells; also: nearly all actives have a fitted effect of over 50% in size
HCV inhibitor – qHTS Assay for Inhibitors of Hepatitis C Virus (HCV); Huh7.5.1 HCVcc-Cre infection, luciferase reporter, 44 h; Potency, µM (doses to about 41.8 µM), actives largely listed as inhibitors; 340,000 compounds, 3.4% hits; AID 651820, 2012
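Whole-lifecycle infectious HCVcc-Cre system; cells 1,000/well, compound then virus (~0.5 moi) added 4 h after plating, 44 h culture. Luciferase read 15 sec following 15 min substrate incubation, room temp.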
HCMV inh – qHTS Assay for inhibitors of the human cytomegalovirus (HCMV); HFF cells, HCMV-luciferase reporter, 72 h; hits give low values; activity change, negative = inhibition, % at 57.5 µM; 410,000 compounds, 4.5% hits; AID 1259415, 2018; in the data active = activity change below about -60%; inconclusive = no clear call, values can overlap the other calls; inactive = above about -39%
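Screen run at 2 compound doses on HFFs infected with reporter HCMV, MOI 1 PFU/cell. Luciferase activity from cell lysates at 72 h post infection gave inhibition relative to buffer-only and Salinomycin wells.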
MARV entry inh – qHTS for inhibitors of binding or entry into cells for Marburg Virus. Marburg virus pseudotyped entry inhibition, cell reporter. AID 540276, 2011. 300,000 compounds, 1.8% hits. Potency, µM (titrated, usually from 37.8 µM), most hits filed as inhibitors; calls by dose curve; tested in HEK293 cells
Large screens that a line does not name were inactive. The list is not random: actives were taken first. Their share in the collection is about 14%. Unless noted, calls follow the shape of the dose curve; as a rule, active = well fitted inhibition curve with a large enough effect; inconclusive = small, poorly fitted or top-dose-only effect, or another doubt; inactive = no such curve, though single readings can be large or run the other way.

NC(=O)CSc1nnc(COc2ccccc2)n1Cc1ccco1	none (no result: LASV entry inh, MARV entry inh)
COc1ccc(NC(=O)CSc2nc(-c3ccc(OC)cc3)[nH]c2-c2ccc(OC)cc2)cc1	MARV entry inh inconclusive (no result: Pf growth 48h, Pf growth 96h, HCV inhibitor)
CC(NC(=O)CN(c1cccc(C(F)(F)F)c1)S(C)(=O)=O)c1ccccc1 (stereo not drawn)	Pf growth 48h inconclusive, Pf growth 96h 1.2µM (no result: LASV entry inh, MARV entry inh)
CCOc1ccccc1NC(=O)CSc1nnc(-c2ccccn2)n1Cc1ccco1	Pf growth 48h inconclusive, Pf growth 96h 3.7µM, HCV inhibitor inconclusive
CC1(C(=O)Nc2ccc(Cl)cc2)Cc2c(-c3ccc(C(N)=O)cc3)ccnc2O1 (stereo not drawn)	none (no result: Pf growth 48h, Pf growth 96h, LASV entry inh, HCV inhibitor, MARV entry inh)
O=S(=O)(c1ccc(Cl)cc1)c1nnn2c1nc(NCc1ccccc1)c1sccc12	none (no result: Pf growth 48h, Pf growth 96h, HCV inhibitor, MARV entry inh)
CCCNC(=O)c1cn(CC)c2cc(N3CCN(C)CC3)c(F)cc2c1=O	Pf growth 96h inconclusive, MARV entry inh inconclusive (no result: Pf growth 48h)
O=C(c1ccc(CS(=O)c2ccccc2Cl)o1)N1CCN(c2ccccc2F)CC1 (stereo not drawn)	HCMV inh -67 (no result: Pf growth 48h, Pf growth 96h, HCV inhibitor, MARV entry inh)
CC(C)N1C(=O)S/C(=C/c2ccc3c(c2)n(C)c(=O)n3C)C1=O	Pf growth 96h inconclusive, HCV inhibitor inconclusive, MARV entry inh inconclusive
CCOC(=O)CSc1cccc2cccnc12	Pf growth 48h inconclusive, HCV inhibitor 6.3µM, HCMV inh -87, MARV entry inh inconclusive
Cc1nn(S(=O)(=O)c2cccc([N+](=O)[O-])c2)c(C)c1Br	HCV inhibitor inconclusive
COc1cccc(NC(=O)CSc2ccc(-c3sc(C)nc3C)nn2)c1	Pf growth 48h inconclusive, Pf growth 96h inconclusive, LASV entry inh inconclusive, HCV inhibitor 32µM, MARV entry inh inconclusive
Cc1ccccc1-n1sc2cc(F)ccc2c1=O	Pf growth 48h inconclusive, HCV inhibitor inconclusive, HCMV inh -97.8, MARV entry inh inconclusive
Cc1cc2nc(-c3ccc(Cl)cc3)c(CC(C)(C)C)n2c(C)c1Br	none (no result: Pf growth 48h, Pf growth 96h, LASV entry inh, HCV inhibitor, MARV entry inh)
O=C1NC(c2ccccc2Cl)Nc2ccccc21 (stereo not drawn)	MARV entry inh inconclusive
Cc1cccc(C)c1Nc1nnc(SCC(=O)NC(=O)c2cccn2C)s1	none
C=CCn1c(SCC(=O)Nc2ccc(NC(=O)c3ccco3)c(OC)c2)nnc1-c1ccncc1	Pf growth 48h 13.1µM, Pf growth 96h inconclusive, HCV inhibitor inconclusive
O=C(O)CCn1c2c(c3ccccc31)C[C@H](NS(=O)(=O)c1ccc(F)cc1)CC2	none (no result: LASV entry inh, HCV inhibitor, HCMV inh, MARV entry inh)
O=C(NCC(c1cccs1)N1CCOCC1)c1ccccc1NS(=O)(=O)c1ccc(Cl)c([N+](=O)[O-])c1 (stereo not drawn)	Pf growth 48h inconclusive, Pf growth 96h 8.3µM (no result: LASV entry inh)
COc1ccc(-n2nnnc2SCC(=O)N2C(C)CCCC2C)c(OC)c1 (stereo not drawn)	Pf growth 48h inconclusive, HCMV inh -79 (no result: Pf growth 96h)
O=c1n(Cc2cccc(F)c2)c2ccccc2c2nc(-c3ccccc3)nn12	HCMV inh inconclusive (no result: Pf growth 48h, Pf growth 96h, HCV inhibitor)
COc1ccc2oc(C(=O)OCC(=O)N3C(C)CCCC3C)c(C)c2c1 (stereo not drawn)	none
CCOc1ccc(CSC2=NCCN2)cc1[N+](=O)[O-]	Pf growth 48h inconclusive, Pf growth 96h inconclusive, LASV entry inh inconclusive, MARV entry inh 3.98µM
COc1ccc(-c2cc(-c3ccccc3)n[nH]2)c(O)c1	LASV entry inh inconclusive, MARV entry inh inconclusive
OC(CNCc1ccccc1)Cn1ccc2ccccc21 (stereo not drawn)	Pf growth 48h 9.3µM, Pf growth 96h inconclusive, LASV entry inh inconclusive, HCV inhibitor 11µM, MARV entry inh inconclusive
COc1ccccc1N1CCN(C(c2ccc(Cl)cc2)c2nnnn2C(C)(C)C)CC1 (stereo not drawn)	Pf growth 48h 6.57µM, Pf growth 96h inconclusive, LASV entry inh inconclusive, HCV inhibitor inconclusive, HCMV inh -65.8, MARV entry inh inconclusive
COC1OC2COC(c3ccccc3)OC2C(O)C1NC(=O)c1ccccc1 (stereo not drawn)	none (no result: Pf growth 48h, Pf growth 96h)
COC(=O)c1ccc(NC(=O)CN2CCN(S(=O)(=O)c3ccc(Br)cc3)CC2)cc1	Pf growth 96h 9.3µM, HCV inhibitor inconclusive (no result: MARV entry inh)
COc1cc(NC(=O)c2ccc3c(c2)OCCO3)ccc1NC(=O)c1ccco1	Pf growth 96h 2.33µM, MARV entry inh inconclusive
Cc1ccc(NC(=O)CC(C)c2ccccc2)cc1S(=O)(=O)N1CCOCC1 (stereo not drawn)	HCV inhibitor inconclusive, MARV entry inh inconclusive (no result: Pf growth 48h, Pf growth 96h)
O=c1c2ccccc2c(-c2ccc(O)cc2)nn1-c1cccc(C(F)(F)F)c1	Pf growth 48h 9.3µM, Pf growth 96h inconclusive, LASV entry inh inconclusive, HCV inhibitor inconclusive, HCMV inh inconclusive, MARV entry inh inconclusive
COCCCNC(=O)c1cc2n(n1)CCCN(Cc1ccc(C)cc1)C2=O	none (no result: Pf growth 48h, Pf growth 96h, HCV inhibitor, MARV entry inh)
Cc1ccc(S(=O)(=O)N2CCN(C(=O)/C=C/c3ccccc3)CC2)cc1C	Pf growth 48h 4.15µM, Pf growth 96h 13.1µM, HCV inhibitor inconclusive, MARV entry inh inconclusive
CC(=O)C1=C(O)C(CSCc2ccccc2)N(C)C1=O (stereo not drawn)	LASV entry inh inconclusive, MARV entry inh inconclusive (no result: Pf growth 48h, Pf growth 96h)
CCN(CC)CCn1c2ccccc2c2cnc(N=CN(C)C)c(C#N)c21	Pf growth 48h inconclusive, Pf growth 96h inconclusive, LASV entry inh inconclusive, HCV inhibitor inconclusive, HCMV inh -94, MARV entry inh inconclusive
CC(C)CCN(C(=O)CCSc1ccc(F)cc1)c1c(N)n(Cc2ccccc2)c(=O)[nH]c1=O	Pf growth 48h 9.3µM, Pf growth 96h inconclusive, LASV entry inh inconclusive
CO[C@@H]1c2ccccc2[C@H]2C(C(=O)O)c3c(n(C)c4ccccc34)[C@H]2[C@H]1C (stereo partly drawn)	none (no result: Pf growth 48h, Pf growth 96h, LASV entry inh, HCV inhibitor, HCMV inh)
COc1cccc(CNC(=O)c2ccc(Cn3c(SCc4ccccc4)nc4cccnc43)cc2)c1	LASV entry inh inconclusive (no result: Pf growth 48h, Pf growth 96h, HCV inhibitor, MARV entry inh)
COc1cccc(NC(=O)Cc2nc(-c3ccccc3)sc2-c2ccc(C)cc2)c1	Pf growth 48h inconclusive, Pf growth 96h 10µM, MARV entry inh inconclusive
Cc1oc(-c2ccc(Cl)cc2)nc1CS(=O)CC(=O)NCCCN1CCCC(C)C1 (stereo not drawn)	HCV inhibitor inconclusive, MARV entry inh inconclusive
COc1ccc(S(=O)(=O)N2CCCC2CNC(=O)c2cccc(OC)c2)cc1 (stereo not drawn)	Pf growth 48h inconclusive, Pf growth 96h inconclusive

Bioassay records from PubChem.
